Source: PubChem (several laboratories)
BoNT A protease: BoNT A light chain protease inhibition; multiplex microsphere protease substrate cleavage, flow cytometry; inhibition, % at 10 µM; hit rate 0.17% among 360,000; further: plate controls were buffer without enzyme for full effect and enzyme alone for no effect
Autofluor counter: compound fluorescence in toxin protease inhibitor counterscreen; compound autofluorescence counterscreen, microsphere flow cytometry; hits give high values; fluorescence intensity (concentration not given with the values); hit rate 3.1% among 360,000; in the data active means fluorescence intensity above about 16000; inconclusive means no clear call, values can overlap the other calls
PfHsp40 yeast: compounds rescuing yeast from Plasmodium falciparum HSP40 toxicity. S. cerevisiae expressing PfHsp40, growth rescue, ATP luminescence. growth rescue, % at 12.5 µM. hit rate 0.68% among 340,000. AID 504582; in the data active means growth rescue above about 28%, passing the limit was not always enough; inconclusive means no clear call, values can overlap the other calls;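 further: yeast W303a lacking pdr1 and pdr3 grown in galactose medium; growth measured after three days at 30 °C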
Anthrax LF prot: blocks Bacillus anthracis lethal factor protease. P15917. multiplex microsphere protease cleavage assay, LF. inhibition, % at 10 µM. hit rate 0.12% among 360,000; further: plate controls were buffer without enzyme for full effect and enzyme alone for no effect
MazEF act: increases E. coli MazEF RNase cleavage of RNA | FAM/BHQ RNA-DNA oligo cleavage fluorescence, 5 h | activation, % at 20 µM | P0AE70 | hit rate 0.32% among 350,000; in the data active means activation above about 50%
BoNT-F LC inh: blocks Botulinum neurotoxin F light chain protease; Multiplex microsphere protease cleavage assay, flow cytometry; inhibition, % at 10 µM; hit rate 0.22% among 360,000; AID 588497; in the data active means inhibition above about 35%, passing the limit was not always enough; inconclusive means no clear call, values can overlap the other calls; further: plate controls were buffer without enzyme for full effect and enzyme alone for no effect
The depositor's hits bear a star; i = inactive; u = inconclusive; x = not tested or not shown; ! = not active in a repeat. Sampled rows, rich in hits. Any-hit rate of the full collection: about 4.3%. Unless noted, no stated cut-off is given here; in the data, active means inhibition above about 30%; inconclusive means no clear call, values can overlap the other calls; inactive means below that.

SMILES	BoNT A protease	Autofluor counter	PfHsp40 yeast	Anthrax LF prot	MazEF act	BoNT-F LC inh
O=C(CCc1ccc(S(=O)(=O)N2CCOCC2)cc1)NCCc1ccccn1	u	21908*	-2	-2	3	-2
O=C(CN(c1ccc(F)cc1)S(=O)(=O)c1ccc2c(c1)OCCO2)NCC1CCCO1 (stereo unspecified)	1	22449*	2	2	-16	1
CCOCCCNC(=O)CN1CCN(S(=O)(=O)c2ccc3c(c2)CCC3)CC1	0	7825	-1	-7	6	3
CCC(=O)N1CN(S(=O)(=O)c2ccc(C)cc2)CC1C (stereo unspecified)	-3	21656*	-1	-2	4	-3
COc1ccc(N(CC(=O)Nc2cccc(C(=O)O)c2)S(=O)(=O)c2c(C)noc2C)cc1	0	10774	u	-5	6	-1
COc1cc(OC)cc(C(=O)NCc2ccc3c(c2)OCO3)c1	-1	3997	0	9	10	u
COC(=O)c1sc2ncccc2c1OCc1ccccc1Cl	2	18888*	0	-7	7	0
Cc1sc2nc(CN3CCCC3)nc(N3CCN(S(=O)(=O)c4cccs4)CC3)c2c1C	u	24350*	2	0	-13	-4
O=C(O)c1cccc2c1-c1ccc(Cl)cc1C2	0	3852	44*	-8	3	-3
COc1ccc(C(=O)O)cc1S(=O)(=O)Nc1ccc(N2CCCCC2)cc1	0	4390	0	1	12	-2
CCN(CC)c1ccc2cc(-c3nnc(-c4ccncc4)o3)c(=O)oc2c1	3	24761*	1	13	i	6
O=C(c1cccnc1)N1CCN(S(=O)(=O)c2ccc3ccccc3c2)CC1	0	16645*	0	-7	-1	1
On1ccccc1=S	0	5866	382*	-6	4	1
O=C(NCc1ccco1)c1nc2c(nnn2Cc2ccccc2Cl)c(=O)[nH]1	1	9232	2	5	-5	-12
COc1ccc(C(C)=O)cc1COC(=O)c1ccc2c(c1)OCCO2	3	8030	-1	8	5	2
Cc1ccc(S(=O)(=O)NC2CCCCC2)cc1	0	5748	1	6	3	-2
Oc1ccccc1C1=Nc2ccccc2N=C(c2ccco2)C1	0	9950	0	-5	56*	-5
CCOC(=O)C1CCCN(CCCc2ccccc2)C1 (stereo unspecified)	0	23848*!	-1	3	2	4
COC(=O)c1ccccc1NC(=O)NC1CCCC1	0	2246	-1	-1	-5	0
C[C@H]1CN([C@@H](C)CO)C(=O)CCCn2nncc2CO[C@@H]1CN(C)C(=O)c1ccncc1	0	3538	x	2	4	3
CC(C)c1ccc(/C=C2\CC/C(=C\C=N\N(C)C)C2=O)cc1	0	8046	1	-10	-9	0
COCCNC(=O)/C(C#N)=C/c1ccc2c(c1)OCO2	0	2408	-1	1	-4	-1
Nc1ccc(C(O)(C(F)(F)F)C(F)(F)F)cc1	0	16402*	0	0	4	0
COc1ccccc1C(=O)NCCC(=O)N1CC(C)OC(C)C1 (stereo unspecified)	-1	u	1	-4	14	2
C(=N\Nc1nc(N2CCCCCC2)nc(N2CCCCCC2)n1)/c1ccccc1	0	2655	2	-1	1	-3
SMILES	BoNT A protease	Autofluor counter	PfHsp40 yeast	Anthrax LF prot	MazEF act	BoNT-F LC inh
C=CCn1c(O)c(C(CC)=NC2CC2)c(=O)[nH]c1=O	-1	16830*	0	0	-1	0
Cc1cc(=O)oc2cc(OCC(=O)OCC(=O)NC3CC3)ccc12	0	4529	-1	-7	11	0
CSCCC(NC(=O)C1CCC(C)CC1)C(=O)NCCN1CCOCC1 (stereo unspecified)	0	22383*	0	2	4	0
Cc1ccccc1S(=O)(=O)N1C[C@H]2[C@H]3C(=O)N(C4CCCCC4)C(=O)[C@H]3CC(=O)[C@H]2[C@@H]1c1ccc(Cl)cc1	0	5523	x	-5	x	-2
CC1CN(S(=O)(=O)c2cccc(-c3csc(-c4ccccc4)n3)c2)CC(C)O1 (stereo unspecified)	0	3333	1	-4	70*	0
Cc1cccc(C2=NN(c3ccccc3)[C@@H](C(=O)N3CCOC3=O)[C@@H]2C)c1	-1	4651	33*	-7	1	-4
O=C(CNC(=O)Cc1ccccc1)NCC(=O)OCc1ccc(C(=O)c2ccccc2)cc1	-1	16310*	-1	-7	-1	-3
